# Values without a mark were called inactive. Records with an inconclusive call do not appear. Where a call stands in place of a potency, no number is given. Calls of active or inactive are those of the source. Unless noted, the call rests on the fitted dose curve.
# How the values were obtained:
# [1] = Nuclear factor erythroid 2-related factor 2/antioxidant responsive element (Nrf2/ARE) small molecule agonists: qHTS cell viability counter screen in human keratinocytes (AID 1919968; active means well fitted curve in the direction sought with a large enough effect in the repeat runs; an effect the other way counts as inactive or inconclusive; further: nearly all actives have a fitted effect of over 55% in size)
# Procedure, shortened: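 CellTiter-Fluor fluorescence, read 1 h after reagent, gave viability in the same wells as the ARE-luciferase assay. KeratinoSens cells (1,500/well) had 23 h compound exposure at 37 C/5% CO2 following 5 h plating.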
# [2] = Nuclear factor erythroid 2-related factor 2/antioxidant responsive element (Nrf2/ARE) small molecule agonists: luciferase reporter gene qHTS assay in human keratinocytes (AID 1919969); further: nearly all actives have a fitted effect of over 35% in size; further: potency means the concentration at half of the fitted maximal effect
# [3] = target: Gonadotropin-releasing hormone receptor (Homo sapiens) (UniProt P30968); experiment: Human gonadotropin-releasing hormone receptor (GnRHR) small molecule agonists, calcium flux assay in GnRHR-HEK293 cells (AID 1920063); further: nearly all actives have a fitted effect of over 35% in size
# Procedure, shortened: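 Agonist mode: compounds at 15 concentrations, in triplicate, went onto calcium dye-loaded GnRHR-HEK293 cells. Intracellular calcium was then followed as 480/540 nm fluorescence at 1 s intervals over 3 min.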
# [4] = target: KiSS-1 receptor (Homo sapiens) (UniProt Q969F8); experiment: Human kisspeptin (KISS1R) small molecule agonists, calcium flux assay in KISS1R-HEK293 cells (AID 1920064; active means well fitted curve in the direction sought with a large enough effect in the repeat runs; an effect the other way counts as inactive or inconclusive)
# Procedure, shortened: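 Agonist mode: intracellular calcium rise tracked at 1 s intervals over 3 min (480/540 nm) immediately after compound addition to dye-loaded KISS1R-HEK293 stable cells. Each compound tested at 15 concentrations in triplicate.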
# [5] = G protein-coupled receptor (GPCR) small molecule agonists, calcium flux assay: HEK293 wild type cell line counter screen (AID 1920065)
# Procedure, shortened: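 Calcium flux counter screen: compound added in agonist mode at 15 concentrations in triplicate to dye-loaded parental HEK293 cells. Fluorescence (480/540) read kinetically for 3 min; ATP served as positive control.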
# [6] = p53 small molecule agonists, cell-based qHTS assay with human liver microsomes (AID 1963577);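 further: p53 response element beta-lactamase reporter cells with liver microsomes plus NADPH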
# Procedure, shortened: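 16 h, 37 C exposure of p53RE-bla cells to compounds with human liver microsomes and NADPH (0.5 mg/mL final each); detection via LiveBLAzer mixture, 2 h dark at room temperature.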
# [7] = p53 small molecule agonists, cell-based qHTS assay with rat liver microsomes (AID 1963578)
# Procedure, shortened: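 With rat liver microsomes and NADPH present (0.5 mg/mL final each), p53RE-bla cells are treated with compound for 16 h at 37 C. LiveBLAzer detection mixture is then applied for 2 h at room temperature in the dark.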
# [8] = p53 small molecule agonists, cell-based qHTS assay with human liver microsomes: qHTS cell viability counter screen (AID 1963579); further: nearly all actives have a fitted effect of over 45% in size
# Procedure, shortened: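 In this multiplexed counter screen, the reporter plates were subsequently treated with CellTiter-Glo so that cell viability, reflected by luminescence, could be recorded for p53RE-bla cells dosed 16 h with compounds under microsomal activation (HLM and NADPH).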
# [9] = p53 small molecule agonists, cell-based qHTS assay with rat liver microsomes: qHTS cell viability counter screen (AID 1963580); further: nearly all actives have a fitted effect of over 45% in size
# Procedure, shortened: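 Luminescent ATP readout (CellTiter-Glo, 30 min at room temperature) reports viability of p53RE-bla HCT-116 cells after 16 h at 37 C with test compounds under metabolic activation by rat liver microsomes and NADPH at 0.5 mg/mL final each.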
# [10] = p53 small molecule agonists, cell-based qHTS assay: qHTS cell viability counter screen (AID 1963581); further: nearly all actives have a fitted effect of over 45% in size; further: potency means the concentration at half of the fitted maximal effect
# Procedure, shortened: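 Counter screen read by CellTiter-Glo luminescence (ATP content, 30 min at room temperature), run in the same wells as the beta-lactamase reporter read. HCT-116 p53RE-bla cells saw compounds for 16 h at 37 C.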
# [11] = target: 5-hydroxytryptamine receptor 2A (Homo sapiens) (UniProt P28223); experiment: 5-hydroxytryptamine receptor 2A (HTR2A) small molecule antagonists, cell-based qHTS assay (AID 1963586); further: nearly all actives have a fitted effect of over 45% in size
# Procedure, shortened: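 CHO cells stably expressing human HTR2A were plated for 18 h at 37 C, then loaded with calcium dye for 1 h. Compounds were preincubated 5 min at room temperature before DOI (4 nM solution) was added. Kinetic fluorescence was read for 3 min.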
# [12] = target: 5-hydroxytryptamine receptor 2A (Homo sapiens) (UniProt P28223); experiment: 5-hydroxytryptamine receptor 2A (HTR2A) small molecule agonists, cell-based qHTS assay (AID 1963587); further: nearly all actives have a fitted effect of over 30% in size
# Procedure, shortened: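 HTR2A-CHO cells, plated 18 h at 37 C/5% CO2, dye-loaded 1 h at 37 C; compounds in DMSO added by pin tool (agonist mode). Intracellular calcium flux read as kinetic fluorescence on FDSS over 2 min at 1 s intervals.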
# [13] = target: Muscarinic acetylcholine receptor M1 (Homo sapiens) (UniProt P11229); experiment: Cholinergic receptor muscarinic 1 (CHRM1) small molecule antagonists, cell-based qHTS assay (AID 1963588); further: nearly all actives have a fitted effect of over 40% in size; further: potency means the concentration at half of the fitted maximal effect
# Procedure, shortened: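 Compounds were tested at 15 concentrations in three independent runs. Dye-loaded CHRM1-CHO cells were exposed 5 min at room temperature before stimulation by acetylcholine added at 50nM. Intracellular calcium was read kinetically on FDSS for 3 min.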
# [14] = target: Muscarinic acetylcholine receptor M1 (Homo sapiens) (UniProt P11229); experiment: Cholinergic receptor muscarinic 1 (CHRM1) small molecule agonists, cell-based qHTS assay (AID 1963589); further: nearly all actives have a fitted effect of over 35% in size
# Procedure, shortened: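 Agonist-mode calcium-flux screen: compounds at 15 concentrations, three independent runs, were pin-transferred onto dye-loaded human CHRM1-CHO cells. Fluorescence was then recorded kinetically every second over minutes.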
# [15] = cAMP Responsive Elements (CRE) small molecule agonists, cell-based qHTS assay (AID 1963590); further: potency means the concentration at half of the fitted maximal effect
# Procedure, shortened: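 Agonist mode: compound added to CRE-bla HEK 293T cells (2,000/well, 18 h after plating) for 3 h at 37 C/5% CO2. Reporter activity detected via FRET beta-lactamase substrate, 2 h room-temperature loading.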
# [16] = cAMP Responsive Elements (CRE) small molecule antagonists, cell-based qHTS assay (AID 1963591; active means well fitted inhibition curve with a large enough effect in the signal ratio in the repeat runs, not every such curve was filed as active; the % refers to the signal ratio)
# Procedure, shortened: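 Antagonist mode: compounds are added alongside the adenylyl cyclase activator NKH477 (0.25 uM final) to CRE-bla HEK293T cells for 3 h. LiveBLAzer FRET substrate, 2 h at room temperature, reports bla expression.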
# [17] = target: D(2) dopamine receptor (Homo sapiens) (UniProt P14416); experiment: Dopamine D2 receptor (DRD2) small molecule agonists, cell-based qHTS assay (AID 1963594); further: nearly all actives have a fitted effect of over 35% in size; further: potency means the concentration at half of the fitted maximal effect
# Procedure, shortened: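 HEK293 cells stably expressing DRD2 were cultured 24 h at 37 C, then given Ro20-1724 (0.1 mM final) and compounds for 10 min at room temperature. NKH477 (200nM) was then added for 30 min. cAMP was read by HTRF.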
# [18] = target: D(2) dopamine receptor (Homo sapiens) (UniProt P14416); experiment: Dopamine D2 receptor (DRD2) small molecule antagonists, cell-based qHTS assay (AID 1963595; active means well fitted inhibition curve with a large enough effect in the signal ratio in the repeat runs, with a control signal flat; the % refers to the signal ratio)
# Procedure, shortened: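 In this cell-based antagonist screen, compounds act for 10 min at room temperature before a 30 min challenge with 12 nM quinpirole and 200 nM NKH477. cAMP is quantified by HTRF competition in DRD2-HEK293 cells containing 0.1 mM Ro20-1724.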
# [19] = target: Beta-2 adrenergic receptor (Homo sapiens) (UniProt P07550); experiment: Adrenergic beta2 receptor (ADRB2) small molecule agonists, cell-based qHTS assay (AID 1963593);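 further: CHO cells stably overexpressing human ADRB2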
# Procedure, shortened: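 CHO cells stably over-expressing ADRB2 were plated overnight at 37C, then dosed with compounds plus a stimulation mix containing 100uM IBMX and 25uM Ro-20-1724 for 0.5hr at room temperature. cAMP was measured by HTRF competition, 1hr.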
# [20] = target: Beta-2 adrenergic receptor (Homo sapiens) (UniProt P07550); experiment: Adrenergic beta2 receptor (ADRB2) small molecule antagonists, cell-based qHTS assay (AID 1963592); further: series mostly up to about 92 µM; nearly all actives have a fitted effect of over 50% in size
# Procedure, shortened: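 Assay format: CHO-ADRB2 cells, 18-20hr seeding at 37C/5% CO2, then compound plus 1nM isoproterenol agonist mix for 0.5hr RT. Homogeneous time-resolved fluorescence cAMP detection after 1hr, expressed as 665/615 nm ratio.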
# Sequence of 5-hydroxytryptamine receptor 2A (Homo sapiens) (P28223 whole entry, looked up): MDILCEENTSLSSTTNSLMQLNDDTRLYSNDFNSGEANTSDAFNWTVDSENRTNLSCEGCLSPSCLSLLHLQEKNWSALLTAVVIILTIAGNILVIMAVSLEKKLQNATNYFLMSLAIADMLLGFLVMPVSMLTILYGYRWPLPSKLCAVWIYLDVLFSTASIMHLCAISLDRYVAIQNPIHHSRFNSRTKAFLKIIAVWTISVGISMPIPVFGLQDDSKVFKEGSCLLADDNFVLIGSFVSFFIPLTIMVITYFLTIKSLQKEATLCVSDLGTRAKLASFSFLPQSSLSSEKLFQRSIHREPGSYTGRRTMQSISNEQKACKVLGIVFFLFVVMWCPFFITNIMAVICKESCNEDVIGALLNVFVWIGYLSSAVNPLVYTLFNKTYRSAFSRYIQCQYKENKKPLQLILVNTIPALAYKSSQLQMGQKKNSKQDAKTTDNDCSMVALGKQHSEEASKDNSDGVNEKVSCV
# Sequence of Beta-2 adrenergic receptor (Homo sapiens) (P07550 whole entry, looked up): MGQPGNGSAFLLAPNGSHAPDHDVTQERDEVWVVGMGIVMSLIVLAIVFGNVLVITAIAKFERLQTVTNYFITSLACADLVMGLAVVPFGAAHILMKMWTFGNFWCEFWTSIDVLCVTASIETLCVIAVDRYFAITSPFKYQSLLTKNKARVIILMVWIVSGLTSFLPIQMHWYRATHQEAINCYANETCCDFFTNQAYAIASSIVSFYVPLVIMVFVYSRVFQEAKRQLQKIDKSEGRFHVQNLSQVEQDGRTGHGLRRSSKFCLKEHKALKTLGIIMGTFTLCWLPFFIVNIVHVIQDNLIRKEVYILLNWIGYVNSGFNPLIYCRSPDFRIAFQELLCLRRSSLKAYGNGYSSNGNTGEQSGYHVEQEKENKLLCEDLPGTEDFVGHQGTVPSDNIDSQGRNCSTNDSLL
# Sequence of Muscarinic acetylcholine receptor M1 (Homo sapiens) (P11229 whole entry, looked up): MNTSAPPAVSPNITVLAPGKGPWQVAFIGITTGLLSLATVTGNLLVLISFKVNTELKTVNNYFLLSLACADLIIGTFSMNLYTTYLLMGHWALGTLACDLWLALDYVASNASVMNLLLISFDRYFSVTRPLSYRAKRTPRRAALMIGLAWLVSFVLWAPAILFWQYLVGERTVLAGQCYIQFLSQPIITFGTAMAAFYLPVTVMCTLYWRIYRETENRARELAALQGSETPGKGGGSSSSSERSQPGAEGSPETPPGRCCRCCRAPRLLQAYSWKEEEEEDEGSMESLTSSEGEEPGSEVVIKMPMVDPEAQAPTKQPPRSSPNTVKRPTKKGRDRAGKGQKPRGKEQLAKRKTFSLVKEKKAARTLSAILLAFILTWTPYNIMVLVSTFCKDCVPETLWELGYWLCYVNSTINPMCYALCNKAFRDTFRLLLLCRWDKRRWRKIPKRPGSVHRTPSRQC
# Sequence of Gonadotropin-releasing hormone receptor (Homo sapiens) (P30968 whole entry, looked up): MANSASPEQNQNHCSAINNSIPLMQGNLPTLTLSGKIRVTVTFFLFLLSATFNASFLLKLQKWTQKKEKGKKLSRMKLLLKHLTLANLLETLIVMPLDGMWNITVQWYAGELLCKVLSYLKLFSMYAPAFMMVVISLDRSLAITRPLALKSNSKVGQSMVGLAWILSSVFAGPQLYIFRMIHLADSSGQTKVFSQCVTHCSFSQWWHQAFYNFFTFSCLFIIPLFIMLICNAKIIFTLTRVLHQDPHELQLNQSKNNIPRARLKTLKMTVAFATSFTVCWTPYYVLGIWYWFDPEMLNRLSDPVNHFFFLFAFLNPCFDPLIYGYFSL
# Sequence of KiSS-1 receptor (Homo sapiens) (Q969F8 whole entry, looked up): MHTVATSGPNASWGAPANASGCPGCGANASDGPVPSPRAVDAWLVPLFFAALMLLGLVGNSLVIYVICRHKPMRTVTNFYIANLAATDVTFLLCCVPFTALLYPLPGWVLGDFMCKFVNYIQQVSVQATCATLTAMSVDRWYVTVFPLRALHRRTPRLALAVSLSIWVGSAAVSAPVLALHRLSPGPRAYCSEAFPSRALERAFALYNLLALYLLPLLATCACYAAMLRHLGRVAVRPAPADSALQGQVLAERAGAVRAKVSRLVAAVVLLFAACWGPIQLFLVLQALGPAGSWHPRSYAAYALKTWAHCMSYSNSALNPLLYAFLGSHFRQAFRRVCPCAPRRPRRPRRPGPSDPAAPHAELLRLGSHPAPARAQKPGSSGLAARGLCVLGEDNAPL
# Sequence of D(2) dopamine receptor (Homo sapiens) (P14416 whole entry, looked up): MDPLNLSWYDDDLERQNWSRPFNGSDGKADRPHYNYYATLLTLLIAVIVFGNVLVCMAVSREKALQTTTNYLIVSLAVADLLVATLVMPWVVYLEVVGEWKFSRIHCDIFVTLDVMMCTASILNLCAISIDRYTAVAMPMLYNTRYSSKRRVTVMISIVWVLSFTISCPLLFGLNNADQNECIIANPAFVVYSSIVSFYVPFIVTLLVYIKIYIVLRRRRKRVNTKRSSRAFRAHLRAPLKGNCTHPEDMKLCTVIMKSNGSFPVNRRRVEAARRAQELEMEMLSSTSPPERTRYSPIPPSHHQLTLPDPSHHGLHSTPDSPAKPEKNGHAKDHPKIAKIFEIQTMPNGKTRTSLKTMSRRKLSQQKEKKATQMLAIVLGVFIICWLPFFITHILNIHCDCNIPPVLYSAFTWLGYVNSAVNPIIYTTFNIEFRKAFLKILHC
SMILES,Potency [1],Potency [2],Potency [3],outcome [4],outcome [5],Potency [6],Potency [7],Potency [8],Potency [9],Potency [10],Potency [11],Potency [12],Potency [13],Potency [14],Potency [15],Potency [16],Potency [17],Potency [18],Potency [19],Potency [20]
Cc1[nH]c(=O)c(C#N)cc1-c1ccc2nccn2c1,inactive,inactive,inactive,inactive,inactive,inactive,inactive,inactive,inactive,inactive,inactive,inactive,inactive,inactive,inactive,inactive,inactive,inactive,–,–
CC(C)=CCC1=C(O)c2ccccc2C(=O)C1=O,inactive,60.8 µM (active),inactive,inactive,inactive,inactive,inactive,inactive,inactive,3.61 µM (active),inactive,inactive,inactive,inactive,–,inactive,inactive,–,inactive,–
Cc1ccc2ccccc2n1,inactive,inactive,inactive,inactive,inactive,inactive,inactive,inactive,inactive,inactive,inactive,inactive,inactive,inactive,–,inactive,inactive,inactive,inactive,inactive
Cc1cccc(C)c1NC(=O)c1ccccc1C(=O)O,inactive,inactive,inactive,inactive,inactive,inactive,inactive,inactive,inactive,inactive,inactive,inactive,inactive,inactive,inactive,inactive,–,inactive,–,inactive
N#Cc1ccc(C/C(=N/NC(=O)Nc2ccc(OC(F)(F)F)cc2)c2cccc(C(F)(F)F)c2)cc1,inactive,inactive,inactive,inactive,inactive,inactive,inactive,inactive,inactive,inactive,inactive,inactive,inactive,inactive,–,inactive,–,inactive,–,inactive
Nc1nc(Cl)nc2c1ncn2[C@@H]1O[C@H](CO)[C@@H](O)[C@@H]1F,inactive,inactive,inactive,inactive,inactive,inactive,inactive,inactive,inactive,inactive,inactive,inactive,inactive,inactive,29.8 µM (active),–,0.422 µM (active),inactive,–,inactive
Cc1cccc(C)c1NC(=O)c1cc(S(N)(=O)=O)c(Cl)cc1O,inactive,inactive,inactive,inactive,inactive,inactive,inactive,inactive,inactive,inactive,inactive,inactive,0.0033 µM (active),inactive,inactive,inactive,inactive,inactive,–,inactive
COC(=O)NN,inactive,inactive,inactive,inactive,inactive,inactive,inactive,inactive,inactive,inactive,inactive,inactive,inactive,inactive,inactive,–,inactive,inactive,–,–
COCCOC(=O)C1=C(C)NC(C)=C(C(=O)OC/C=C/c2ccccc2)C1c1cccc([N+](=O)[O-])c1 (configuration not stated),inactive,inactive,inactive,inactive,inactive,inactive,inactive,inactive,inactive,inactive,inactive,inactive,inactive,inactive,inactive,inactive,inactive,inactive,–,inactive
CCOC(=O)Nc1ccc(NCc2ccc(F)cc2)nc1N,inactive,inactive,inactive,inactive,inactive,inactive,inactive,inactive,inactive,inactive,inactive,inactive,inactive,inactive,inactive,–,–,inactive,–,inactive
C/C=C(\C)C=O,inactive,inactive,inactive,inactive,inactive,inactive,inactive,inactive,inactive,inactive,inactive,inactive,inactive,inactive,inactive,inactive,inactive,inactive,–,inactive
CCOC(=O)CS,inactive,70.5 µM (active),inactive,inactive,inactive,inactive,inactive,inactive,inactive,inactive,inactive,inactive,inactive,inactive,inactive,inactive,inactive,inactive,–,inactive

# From PubChem BioAssay (Tox21)
